Only some compounds are listed: those with a hit (about 6.2% of all), similar ones and a draw of the others.
RORgamma inh: qHTS for inhibitors of ROR gamma transcriptional activity. AID 2551, 2010. Potency, µM (series often up to 53.6 µM), hits mostly inhibitors. Nuclear receptor ROR-gamma (Mus musculus), P51450. hit rate 5.4% among 310,000. Drosophila S2 Gal4-RORgamma UAS-luciferase reporter, 20 h; also: nearly all actives have a fitted effect of over 60% in size
Target sequence (P51450 whole entry, looked up, the tested form may be a part): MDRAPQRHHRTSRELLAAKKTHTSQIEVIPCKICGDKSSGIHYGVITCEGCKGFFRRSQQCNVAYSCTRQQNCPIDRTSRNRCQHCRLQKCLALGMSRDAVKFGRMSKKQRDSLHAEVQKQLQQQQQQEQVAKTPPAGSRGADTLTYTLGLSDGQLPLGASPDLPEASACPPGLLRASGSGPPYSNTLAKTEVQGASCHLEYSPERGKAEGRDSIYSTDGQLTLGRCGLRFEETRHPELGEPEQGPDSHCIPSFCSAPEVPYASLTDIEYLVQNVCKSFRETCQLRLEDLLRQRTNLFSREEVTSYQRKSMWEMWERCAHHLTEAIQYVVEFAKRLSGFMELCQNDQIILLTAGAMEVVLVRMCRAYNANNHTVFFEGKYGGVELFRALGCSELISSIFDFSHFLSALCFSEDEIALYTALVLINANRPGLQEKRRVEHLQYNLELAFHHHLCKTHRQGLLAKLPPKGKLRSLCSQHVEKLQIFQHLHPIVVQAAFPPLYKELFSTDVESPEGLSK
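Compounds are pin-transferred onto Drosophila Schneider cells expressing a copper-inducible Gal4–ROR gamma transactivation domain fusion. After 1 hr, copper sulfate is added to 700 uM final; luciferase is read 20 hr later.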
VP16 counter: VP16 counterscreen qHTS for inhibitors of ROR gamma transcriptional activity | AID 2546, 2010 | Drosophila S2 Gal4-VP16 UAS-luciferase, luminescence, 20 h | Potency, µM (titrated, usually from 53.6 µM), usual class: inhibitors | hit rate 3.5% among 310,000;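 also: Gal4-VP16 expression switched on by copper sulfate through the metallothionein promoter; nearly all actives have a fitted effect of over 50% in size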
KinaseGlo FLuc: Counterscreen for Luciferase (Kinase-Glo TM) Inhibition | Luciferin 4-monooxygenase (Photuris pensylvanica), Q27757 | AID 1379, 2008 | Potency, µM (series often up to 38.3 µM), most hits filed as inhibitors | hit rate 0.28% among 200,000 | Kinase-Glo luciferase, ATP luminescence, 8 min; also: nearly all actives have a fitted effect of over 60% in size
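Recombinant Kinase-Glo luciferase, 10 uM ATP (linear range), luciferin; imidazole pH 7.2 / KCl / MgCl2 / Tween / BSA buffer; 8 min RT; luminescence.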
Numbers stand for hits; – = inactive; ? = inconclusive; · = no result shown; [ ] = remark or other dose. Calls follow the shape of the dose curve; as a rule, active = well fitted curve in the direction sought with a large enough effect; inconclusive = small, poorly fitted or top-dose-only effect, or another doubt; inactive = no such curve, though single readings can be large; an effect the other way counts as inactive or inconclusive.

SMILES | RORgamma inh | VP16 counter | KinaseGlo FLuc
Cc1ccccc1NC(=S)NCc1ccc2c(c1)cc(C)n2C | 6.31µM | 11.2µM | –
Cc1ccc(CN2CC(C(=O)Nc3cccc(S(=O)(=O)N4CCCCC4)c3)CC2=O)cc1 (stereo unspecified) | ? | ? | –
O=S(=O)(/N=C(/Nc1cccc2ccccc12)c1ccc(F)cc1)c1ccccc1 | – | – | ·
Cc1ccc(-c2cc(-c3ccccc3)nc(N(C)N)n2)cc1 | 13µM | ? | ·
CC(=O)N[C@@H](C(=O)O)C(C)(C)SN=O | – | – | –
O=C(Cc1ccc(-c2ccccc2)cc1)NNC(=S)NCc1ccco1 | 5.62µM | ? | –
COc1ccc(/C(C)=N/NC(=O)c2ccc(CSc3cccc4cccnc34)cc2)cc1OC | 15.8µM | – | –
COc1ccc([N+](=O)[O-])cc1/C=N/NC(=O)CNC(=O)C(c1ccccc1)c1ccccc1 | ? | ? | –
Cc1ccc(NC(=S)NNC(=S)NCc2ccccc2)cc1 | – | – | –
COc1cc2nc(CN(C)Cc3ccc(SC)cc3)[nH]c(=O)c2cc1OC | – | – | ·
CSc1nc(NNC=O)cc(Oc2ccc(NC(C)=O)cc2)n1 | –[1.91 µM] | – | ·
CC1CN(C(=O)c2cc3cc(F)ccc3[nH]2)CC(C)O1 (stereo unspecified) | – | – | ·
O=C(N/N=C\C=C\c1ccc2c(c1)OCO2)c1cccnc1 | 5.62µM | 11.2µM | –
CC(C)=CCSc1nnc([C@@H](NC(=O)OC(C)(C)C)C(C)C)o1 | – | – | –
COc1ccccc1CN1CC(C(=O)NCc2c(F)ccc(C)c2F)CCC1=O (stereo unspecified) | ? | – | ·
COc1ccc(C(C(=O)OC(C)CN(C)C)c2ccccc2)cc1 (stereo unspecified) | – | – | –
CC(C)NC(=O)C1CCN(C2CCN(C(=O)c3cc4c(s3)CCCCC4)CC2)CC1 | 10µM | 7.94µM | –
O=C(O)CCC/C=C\C[C@@H]1CO[C@H](C(F)(F)F)O[C@@H]1c1ccccc1O | – | – | –
Cn1ncc(N=Cc2c(O)ccc3ccccc23)c1C(=O)Nc1cccc(Cl)c1 | – | – | –
CCOc1ccc(NC(=O)c2ccccn2)cc1 | 7.1µM | 4.5µM | 13µM
NC(N)=NCC1COc2ccccc2O1 (stereo unspecified) | – | – | ·
CN(Cc1ccccc1)C(=S)Nc1ccc(OC(F)F)cc1 | ? | – | –
COc1ccc(-c2ccnc(SCC(=O)N3CCN(c4ccccc4)CC3)n2)cc1 | – | – | ·
CCOc1ccc(NCc2nnc(SCC(=O)Nc3nc(-c4ccccc4)cs3)n2-c2ccccc2)cc1 | – | – | –
Cn1cc(C(=O)c2ccc(Cl)cc2Cl)cc1C(=O)N/N=C(\N)COc1ccccc1 | 0.71µM | 1.6µM | –
SMILES | RORgamma inh | VP16 counter | KinaseGlo FLuc
CN(C)Cc1ccccc1Sc1ccccc1Br | – | – | –
COC(=O)N1CC=CC1(C)C(=O)O (stereo unspecified) | – | – | –
CCOc1ccc(NC(=O)CCS(=O)(=O)c2ccc(Br)cc2)cc1 | – | – | ·
C=CC(C1=CC(=O)C(OC)=CC1=O)c1ccccc1 (stereo unspecified) | ? | ? | –
O=C(c1ccncc1)N1CCC2(CC1)CN(c1ccccn1)C2 | – | – | –
Cc1n[nH]c(=S)n1/N=C/c1ccc(OCc2ccc(Cl)cc2Cl)cc1 | 17.8µM | 11.2µM | –
CC(C)C[C@@H](CC(=O)N[C@@H](CCCN)CC(=O)N[C@@H]1CCNC[C@H]1C(=O)N[C@H](CC(=O)N[C@@H](CCC(=O)O)CC(=O)O)Cc1c[nH]c2ccccc12)NC(=O)[C@@H]1CNCC[C@H]1N | – | – | –
COc1ccc(Cn2c(-c3ccc(C)cc3)c[n+]3ccccc23)cc1 | – | 17.8µM | –
COCCNC(=S)NCc1ccc2[nH]c3c(c2c1)CCCC3 | 20µM | – | –
O=C(Nc1ccc(-c2nc3ccccc3o2)cc1)c1ccc(N2CCOCC2)c([N+](=O)[O-])c1 | ? | 10µM | –
COc1ccccc1/C=C/C(=O)NCC(=O)N/N=C/c1ccc(C(=O)O)cc1 | – | – | ·
Cc1ccc(N(CCO)C(=S)Nc2ccccc2)cc1 | – | – | ·
O=C(N/N=C\c1cccc(OC(=O)c2ccco2)c1)c1ccc2c(c1)OCO2 | 14µM | 6.3µM | –
CCCCN(CC)CCNC(=O)CN1C(=O)COc2ccc(S(=O)(=O)N3CCCC3)cc21 | – | – | –
CCC(=O)Nc1ccc(NC(=S)NC(=O)/C=C/c2ccco2)cc1 | – | – | ·
CC(C)C(=O)Nc1cc(C(F)(F)F)ccc1N1CCOCC1 | – | – | –
C=C(C)Cn1c(=O)c2c(nc3n2CC(C)CN3Cc2ccccc2)n(C)c1=O (stereo unspecified) | – | – | ·
Cc1ccc(NC(=S)NCc2ccc3[nH]c4c(c3c2)CCCC4)cc1 | 7.94µM | 2.82µM | –
CC(C)C(=O)Nc1ccc(C(=O)N/N=C/c2cc(Br)cc(Br)c2O)cc1 | ? | ? | –
O=C(c1ccc(OCCCc2cnc[nH]2)cc1)C1CC1 | – | – | ·
CCNC(=S)Nc1cc(OCC)c(NC(=O)c2cccs2)cc1OCC | 11.2µM | ? | –
C/C(=N\NC(=O)c1ccc(CSc2cccc3cccnc23)cc1)C1CCCCC1 | – | – | –

Screening data deposited in PubChem BioAssay by National Center for Advancing Translational Sciences (NCATS).
